# Shown are actives, neighbours in structure and some others; about 9.2% of the full set was active somewhere.
# ALDH1A1 block – inhibitors of human aldehyde dehydrogenase 1A1; P00352; Purified ALDH1A1, NADH fluorescence, propionaldehyde substrate; Potency, µM (doses to about 75.3 µM), inactives show at the top dose activity, negative = inhibition, actives largely listed as inhibitors; 7.3% of 220,000 active; AID 1030;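 note: plate controls were no enzyme wells and a reference inhibitor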
# Lamin A splicing – modulators of lamin A splicing; HeLa LMNA splicing GFP/RFP minigene ratio, 48 h; Potency, µM (top dose mostly 46.1 µM), for the others: top-dose ratio change, negative = inhibition, actives largely listed as inhibitors; 0.01% of 200,000 active; active = well fitted inhibition curve with a large enough effect in the signal ratio, with a control signal flat, not every such curve was filed as active; inconclusive = small, poorly fitted or top-dose-only effect, or effect the other way, or a change in a side signal; the % refers to the signal ratio; note: % is set by controls: 0 for no effect and ±100 for the full control effect
#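 S3 HeLa stable clones carrying a lamin A-EGFP splicing minigene plus DsRed2 were seeded at 600 cells/well in Opti-MEM with 2% FBS, pin-dosed and incubated 48 h at 37°C. Acumen cytometry (488 nm) gave the GFP/RFP total-intensity ratio.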
# JMJD2E inh – inhibitors of human JMJD2E histone demethylase. B2RXH2. JMJD2E catalytic domain, FDH-coupled NADH fluorescence (FDH is formaldehyde dehydrogenase). Potency, µM (top dose mostly 57.1 µM), inactives show top-dose activity change, negative = inhibition, hits mostly inhibitors. 1.6% of 230,000 active;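 note: 0% = wells with enzyme and -100% = buffer wells without enzyme; nearly all actives have a fitted effect of over 50% in size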
# Target sequence (B2RXH2 1-337 limits assumed): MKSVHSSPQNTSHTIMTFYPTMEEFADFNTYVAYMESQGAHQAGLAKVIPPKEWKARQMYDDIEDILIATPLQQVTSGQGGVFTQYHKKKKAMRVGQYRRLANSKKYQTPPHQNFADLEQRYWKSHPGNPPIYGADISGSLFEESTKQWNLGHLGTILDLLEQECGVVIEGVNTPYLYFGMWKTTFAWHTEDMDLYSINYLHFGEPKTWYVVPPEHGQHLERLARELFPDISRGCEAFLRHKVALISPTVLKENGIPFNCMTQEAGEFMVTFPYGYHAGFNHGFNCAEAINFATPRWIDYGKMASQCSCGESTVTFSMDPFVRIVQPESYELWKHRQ
# HTT ATP protect – Huntington cell model cytoprotection by ATP luminescence. PC12 HTT-Q103 induced, cytoprotection, ATP luminescence, 40 h. 0.14% of 230,000 active. AID 1471. Potency, µM (doses to about 56.4 µM), inactives show cytoprotection (ATP increase), hits mostly activators; active = well fitted curve in the direction sought with a large enough effect; inconclusive = small, poorly fitted or top-dose-only effect, or another doubt; inactive = no such curve, though single readings can be large; an effect the other way counts as inactive or inconclusive; note: % of control where 0% means no effect; nearly all actives have a fitted effect of over 45% in size
#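 Compounds were screened for protection of PC12 cells against cell death after tebufenozide induction (100 nM final) of mutant Huntingtin exon 1 (Q103) fused to GFP.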
# HTT aggregate – inhibitors of mutant huntingtin aggregate formation in PC12 cells; Potency, µM (doses to about 46.1 µM), for the others: top-dose activity change, negative = inhibition, actives largely listed as inhibitors; AID 1688; 1.1% of 220,000 active; PC12 HttQ103-GFP aggregates, Acumen cytometry, 40 h; active = well fitted curve in the direction sought with a large enough effect; inconclusive = small, poorly fitted or top-dose-only effect, or another doubt; inactive = no such curve, though single readings can be large; an effect the other way counts as inactive or inconclusive; note: % is set by controls: 0 for no effect and ±100 for the full control effect; nearly all actives have a fitted effect of over 60% in size
#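 Aggregates are detected as GFP objects 1–25 µm with signal 6 STDEV over background in lysates of induced PC12 cells. These carry Huntingtin exon 1 with 103 glutamines fused to GFP under an ecdysone promoter; compounds titrated.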
# HPGD block – HPGD (human) dehydrogenase inhibition; P15428; purified HPGD, NADH fluorescence kinetic, PGE2 substrate; Potency, µM, inactives show at the highest dose activity change, negative = inhibition, hits mostly inhibitors; 4.3% of 150,000 active; note: % is set by controls: 0 for no effect and ±100 for the full control effect
# Target sequence (P15428 whole entry, looked up): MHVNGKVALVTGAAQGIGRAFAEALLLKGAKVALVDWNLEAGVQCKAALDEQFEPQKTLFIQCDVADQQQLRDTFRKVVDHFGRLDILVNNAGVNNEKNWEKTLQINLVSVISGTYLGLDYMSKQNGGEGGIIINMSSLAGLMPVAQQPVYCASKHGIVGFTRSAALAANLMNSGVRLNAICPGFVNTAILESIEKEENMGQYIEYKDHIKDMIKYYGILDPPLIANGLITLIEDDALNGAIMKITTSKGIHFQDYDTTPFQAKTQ
#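 20 nM HPGD preincubated 15 min at room temperature with compound in 50 mM Tris-HCl pH 8, 0.01% Tween 20. Started with 1 mM NAD+ and 30 uM prostaglandin E2; NADH fluorescence (360/450 nm) read 5 times over 30-s intervals, last minus first.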
# * hit, by the source's call; ? = inconclusive; nt = no result shown; [ ] = dose if it differs, or a comment. Unless noted, calls come from the whole dose curve; as a rule, active = well fitted inhibition curve with a large enough effect (not every such curve was filed as active); inconclusive = small, poorly fitted or top-dose-only effect, or another doubt; inactive = no such curve, though single readings can be large or run the other way. Potency is the fitted concentration of half-maximal effect.
SMILES,ALDH1A1 block,Lamin A splicing,JMJD2E inh,HTT ATP protect,HTT aggregate,HPGD block
CCCCCCCCN,?,nt,nt,-25%,nt,-16%
CCc1c(C)sc(NC(=O)c2cc(CC(C)C)on2)c1C#N,?,-6%,36%,-4%,-20%,-18%
Cc1cc(C)c(/C=C/c2onc(C)c2S(=O)(=O)N2CCC(C(=O)NCc3ccco3)CC2)c(C)c1,nt,-2%[46 µM],nt,nt,nt,nt
COC(=O)c1ccc(C(NC(=O)OCc2ccccc2)/C(I)=C/[C@@H](C)C(=O)Nc2ccccc2)cc1 (stereo partly specified),3%,nt,-3%,-3%,nt,-25%
Cc1ccc(O)c(C(=O)c2cnn(C(=O)COc3ccccc3C#N)c2)c1,nt,nt,1%,6%[10 µM],-2%[9.22 µM],nt
CCCN1CCN(c2ncnc3scc(C4COc5ccccc5O4)c23)CC1 (stereo unspecified),2%,?,3%,-3%[10 µM],-17%,nt
CCOc1ccc(CNC(=O)c2oc3c(c2C)-c2nn(Cc4cccc(Cl)c4)cc2CC3)cc1,nt,8%[46 µM],nt,nt,nt,nt
O=C(Nc1ccc(F)cc1)c1ccccc1,6%,6%,-3%,-14%,-8%,-12%
Cc1ccc([N+](=O)[O-])cc1NC(=S)NC(=O)CC(C)(C)C,-14%,22%,18%,7%,-12%,16µM*
CC(=O)c1cccc(NC(=S)NCc2ccco2)c1,-8%,3%[46 µM],2%,17%[10 µM],23%[9.22 µM],nt
O=C(CN1CCN(c2ccccc2F)CC1)Nc1ccccc1F,20µM*,?,2%,-11%,1%,3%
Cc1ccc2[nH]c(=O)c(CN(Cc3cccs3)Cc3nnnn3CC3CCCO3)cc2c1 (stereo unspecified),20µM*,4%,-3%,-14%[10 µM],-9%,-12%
O=C1CCSc2ccc(Cl)cc2N1Cc1ccccc1,2%,5%,-3%,17%,?,-4%
CCC1(C)NC(=O)N(/N=C/c2cc(OC)c(O)c(OC)c2)C1=O (stereo unspecified),10µM*,nt,-26%,-29%,-17%,nt
CC(C)NC(=O)CSCc1c(Cl)cccc1Cl,?,22%,3%,-16%,-15%,14µM*
COc1ccc(OC)c(C2/C(=C(/O)c3cnn(-c4ccccc4)c3C)C(=O)C(=O)N2CCN(C)C)c1 (stereo unspecified),-15%,?,?,-14%,10µM*,-18%
Cc1cc(/C=C2\Sc3ccccc3N2C)cc(C)[n+]1CC1CCCO1 (stereo unspecified),?,10%[46 µM],-24%,-62%[10 µM],2.8µM*,nt
COc1ccc(NS(=O)(=O)CC23CCC(CC2=O)C3(C)C)cc1 (stereo unspecified),7.9µM*,6%,1%,15%,4%,-14%
CCNc1ncc2nc(CCc3ccccc3)c(=O)n(C3CC3)c2n1,?,-13%,nt,-43%,nt,nt
S=c1nc[nH]c2c1[nH]c1ccc(Cl)cc12,nt,nt,-1%,24%[10 µM],-15%[9.22 µM],nt
CCCNC(=O)C1CCN(c2ccc(S(=O)(=O)N3CCOCC3)cc2Cl)CC1,6%,?,4%,-6%[10 µM],-7%,16µM*
C[C@@]12CCC(=O)C=C1C=CC1C2CC[C@]2(C)C1CC[C@@]21CCC(=O)O1 (stereo partly specified),9%,nt,5%,?,17%,0%
C[N+](C)(C)c1cc2c(nn1)Nc1ccccc1S2,0%[13.5 µM],nt,nt,-20%[10 µM],nt,?
CCS(=O)(=O)c1ccc(-c2csc(-c3ccccc3)n2)c(Cl)c1Cl,?,0%,?,-2%[10 µM],11µM*,?
NNS(=O)(=O)c1ccc(Cc2ncc(C(F)(F)F)cc2Cl)s1,3.2µM*,-19%,-1%,1%,10%,-12%
SMILES,ALDH1A1 block,Lamin A splicing,JMJD2E inh,HTT ATP protect,HTT aggregate,HPGD block
N[C@@H](C(=O)O)[C@H](CC(=O)O)c1ccc(Cl)cc1,9%,nt,-5%,-20%,nt,-6%
O=C(NCCN1CCOCC1)NC1(C(F)(F)F)Oc2ccc(Cl)cc2O1 (stereo unspecified),5%,?,3.2µM*,-27%[10 µM],?,-6%
CCOC(=O)C1CCN(c2c(NCCCN3CCCCC3)c(=O)c2=O)CC1,nt,nt,13%,4%[10 µM],-27%[9.22 µM],nt
O=C(CN1C(=O)CC(c2ccco2)Sc2ccccc21)Nc1ccc2c(c1)OCCO2 (stereo unspecified),14µM*,-3%,6%,-33%,-2%,-18%
Cc1ccccc1CNCCCSc1nnnn1C,nt,11%[46 µM],nt,nt,nt,nt
CCOC(=O)c1c(NC(C)=O)sc2c1CCCNC2=O,13µM*,-1%,0%,-30%[10 µM],?,nt
CCOC(=O)c1sc(NC(=O)CSc2n[nH]c(-c3ccncc3)n2)c(C#N)c1C,35µM*,?,?,-91%[10 µM],7.1µM*,5µM*
O=C(CNC(=O)/C=C/c1ccccc1)N=Nc1c(O)n(Cc2ccccc2)c2ccccc12,3.5µM*,-7%,2%,27%[10 µM],-2%,-12%
Clc1ccccc1CSc1nnc(-c2cccnc2)n1Cc1ccco1,7.9µM*,?,?,-7%[0.074 µM],14%,28µM*
Cc1ccc(S(=O)(=O)N/N=C/c2cccn2-c2ccc(Cl)cc2)cc1,0%,22%,-21%,-103%,16%,-20%
CCCN(CCC)S(=O)(=O)c1ccc(C(=O)Nc2nnc(-c3cccc(OC)c3)o2)cc1,2%,?,-8%,nt,10µM*,-7%
CCOc1ccccc1NC(=O)CSc1ccc2nc(-c3ccccc3)cn2n1,nt,9%[46 µM],nt,nt,nt,nt
Cc1cc(C)c2c(CN3CCOCC3)cc(=O)oc2c1C,nt,nt,6%,-22%[10 µM],-2%[9.22 µM],nt
CCOc1ccccc1NC(=O)CSc1nnnn1-c1ccccc1,16µM*,-1%,-6%,-4%,-8%,-18%
Nc1cc(N2CCCCC2)nc(N)[n+]1OS(=O)(=O)[O-],-6%,nt,nt,?,nt,nt
Cc1ccc(S(=O)(=O)Oc2ccc(/C=C(/NC(=O)c3ccccc3)C(=O)NCCC(=O)O)cc2)cc1,2.5µM*,10%[46 µM],-21%,-7%[10 µM],12%[9.22 µM],nt
O=C(CN1C(=O)c2cccc3cccc1c23)Nc1ccc(S(=O)(=O)N2CCOCC2)cc1,?,-16%,?,14%[1.9 µM],-19%,?
CCOC(=O)C1=C(c2ccccc2)NC(=S)NC1c1ccc(C)c([N+](=O)[O-])c1 (stereo unspecified),0.25µM*,-26%,-5%,12%[10 µM],16%,-18%
COc1ccc(CC(=O)N2CCN(C(=O)c3ccco3)CC2)cc1,20µM*,-1%,-6%,-7%,-7%,?
O=S(=O)(c1cccc(S(=O)(=O)N2CCCC2)c1)c1cccc(S(=O)(=O)N2CCCC2)c1,?,-8%,-4%,-5%,2%,6%
Cc1noc(C)c1CSc1ncnc2sc3c(c12)CCCCC3,28µM*,3%,?,26%[10 µM],?,?

# High-throughput results (PubChem BioAssay)
